What all share (test): NCI-60 one-dose screen, 48 h (100 = growth as untreated, 0 = no growth, -100 = all killed)
One experiment deals with SK-MEL-2 melanoma. Particulars: 10 µM unless noted.
Another experiment has as its system EKVX NSCLC. Particulars: 10 µM unless noted.
For the next experiment, the system named is SN12C renal. Particulars: 10 µM unless noted.
The subject of the next experiment is UO-31 renal. Particulars: 10 µM unless noted.
The subject of a further experiment is TK-10 renal. Particulars: 10 µM unless noted.
In another experiment the test system is ACHN renal. Particulars: 10 µM unless noted.
For a further experiment, the system named is CAKI-1 renal. Particulars: 10 µM unless noted.
For a further experiment, the system named is A498 renal. Particulars: 10 µM unless noted.
The subject of a further experiment is MOLT-4 leukemia. To be noted: 10 µM unless noted.
A further experiment concerns SR leukemia. To be noted: 10 µM unless noted.
In the next experiment the test system is RPMI-8226 leukemia. Particulars: 10 µM unless noted.
For another experiment, the system named is OVCAR-8 ovarian. To be noted: 10 µM unless noted.
For the next experiment, the system named is OVCAR-5 ovarian. To be noted: 10 µM unless noted.
A further experiment has as its system SK-OV-3 ovarian. Particulars: 10 µM unless noted.
The next experiment has as its system IGROV1 ovarian. Particulars: 10 µM unless noted.
The next experiment has as its system OVCAR-3 ovarian. To be noted: 10 µM unless noted.
A further experiment relates to HS 578T breast. To be noted: 10 µM unless noted.
Another experiment concerns NCI/ADR-RES ovarian. Particulars: 10 µM unless noted.
The test system of a further experiment is OVCAR-4 ovarian. To be noted: 10 µM.
The next experiment has as its system CCRF-CEM leukemia. Particulars: 10 µM unless noted.

The source of these data is PubChem BioAssay (NCI).

About 83,000 compounds went through this panel and 20% of them were active in at least one assay; those are over-represented in the sample as a whole.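 Growth was measured after 48 h exposure to one concentration of compound in 96-well plates. Values under 10 count as active.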 A number with no mark means an inactive call. The source made the active and inactive calls.

Consider `CCN(CC)c1ccc2cc(C(Nc3ccc(Cl)cc3)c3nnnn3C(C)(C)C)c(=O)oc2c1` (stereo not drawn), for which the growth in the experiment on SK-MEL-2 melanoma is 89.5%; with EKVX NSCLC, 81.4%; in the experiment on SN12C renal it was 89.6%; with UO-31 renal, 71.8%; with TK-10 renal it was 85.7%; with ACHN renal, 92.4%. In addition, the growth in the experiment on CAKI-1 renal was 73.1%; in the experiment on A498 renal, 81%; in the experiment on MOLT-4 leukemia, 63.5%; in the experiment with SR leukemia, 101%; in the experiment with RPMI-8226 leukemia it was 88.4%; in the experiment on OVCAR-8 ovarian it was 89.9%. The growth is 90.2% in the experiment on OVCAR-5 ovarian; 105% with SK-OV-3 ovarian; 93.6% in the experiment on IGROV1 ovarian; 94.4% with OVCAR-3 ovarian; 89.4% in the experiment with HS 578T breast; 97.7% with NCI/ADR-RES ovarian.

Turning to `COc1cc(NCc2cn(-c3ccc(C(=O)O)cc3)nc2-c2ccc(C(=O)O)cc2)cc(OC)c1OC`, the growth with SK-MEL-2 melanoma is 102%; in the experiment with EKVX NSCLC, 93.1%; in the experiment on SN12C renal it was 94.7%; with UO-31 renal, 88.9%; in the experiment with TK-10 renal it was 91.6%; in the experiment with ACHN renal, 102%. Also, the growth in the experiment on CAKI-1 renal is 87.9%; in the experiment on A498 renal it was 66%; in the experiment on MOLT-4 leukemia it was 110%; with SR leukemia, 114%; in the experiment with RPMI-8226 leukemia, 93.2%; in the experiment with OVCAR-8 ovarian, 101%. For the same molecule, the growth with OVCAR-5 ovarian was 94.8%; with OVCAR-4 ovarian it was 94.4%; in the experiment on IGROV1 ovarian it was 97.1%; in the experiment on OVCAR-3 ovarian, 106%; with HS 578T breast, 95.6%; with NCI/ADR-RES ovarian it was 107%.

In the case of `COc1ccc2c(c1)C(C)Cc1c(ncnc1-n1cnc3ccccc31)N2C` (stereo not drawn), the growth in the experiment on SK-MEL-2 melanoma was 44%; with EKVX NSCLC it was 40.4%; in the experiment on SN12C renal, 24.5%; with UO-31 renal it was 46.9%; with TK-10 renal it was 63.7%; in the experiment on ACHN renal, 50.1%. The growth in the experiment with CAKI-1 renal is 27.6%; in the experiment with CCRF-CEM leukemia it was 9.22% (active); in the experiment with MOLT-4 leukemia it was 17.8%; with SR leukemia, 11.8%; in the experiment with RPMI-8226 leukemia, 26.5%; in the experiment on OVCAR-8 ovarian, 17.8%. In addition, the growth was 48.7% with OVCAR-5 ovarian; 70% in the experiment with OVCAR-4 ovarian; 14.5% in the experiment with SK-OV-3 ovarian; 50.7% in the experiment on IGROV1 ovarian; 6% (active) in the experiment with OVCAR-3 ovarian; 31.6% with HS 578T breast.

For the molecule `O=C1NC(=O)C(Cc2ccccc2)(Cc2ccccc2)N1`, the growth in the experiment on SK-MEL-2 melanoma is 102%; with EKVX NSCLC, 101%; in the experiment with SN12C renal, 97.9%; with UO-31 renal, 93.6%; in the experiment with TK-10 renal it was 89.4%; with ACHN renal it was 109%. Besides, the growth is 92.1% in the experiment with CAKI-1 renal; 92.4% with CCRF-CEM leukemia; 90.5% in the experiment on MOLT-4 leukemia; 104% with SR leukemia; 91% with RPMI-8226 leukemia; 104% with OVCAR-8 ovarian. Moreover, the growth with OVCAR-5 ovarian is 110%; in the experiment on OVCAR-4 ovarian it was 91.2%; in the experiment on SK-OV-3 ovarian, 98.1%; in the experiment with IGROV1 ovarian, 115%; with OVCAR-3 ovarian, 98.9%; in the experiment on HS 578T breast, 111%. In the experiment on NCI/ADR-RES ovarian, the growth is 101%.

As to `CCOc1cc(NC(=O)c2ccccc2)c(OCC)cc1N`, the growth with SK-MEL-2 melanoma is 112%; in the experiment with EKVX NSCLC, 113%; in the experiment with SN12C renal it was 113%; in the experiment with UO-31 renal, 102%; in the experiment with TK-10 renal, 112%; in the experiment on ACHN renal, 118%. Besides, the growth with CAKI-1 renal was 102%; in the experiment on CCRF-CEM leukemia, 107%; in the experiment on MOLT-4 leukemia, 101%; with SR leukemia, 110%; with RPMI-8226 leukemia, 113%; in the experiment with OVCAR-8 ovarian, 113%. Besides, the growth in the experiment on OVCAR-5 ovarian is 113%; in the experiment with SK-OV-3 ovarian, 114%; in the experiment on IGROV1 ovarian, 84.8%; in the experiment with OVCAR-3 ovarian, 108%; in the experiment with HS 578T breast, 100%.

In the case of `CCCC[C@@H](C=O)NC(=O)[C@H](CC(C)C)NC(=O)[C@H](CC(C)C)NC(=O)OCc1ccccc1`, the growth in the experiment with SK-MEL-2 melanoma is 13.4%; with EKVX NSCLC, -14.2% (active); in the experiment on SN12C renal it was 2.11% (active); in the experiment with UO-31 renal, 23.8%; in the experiment on TK-10 renal it was -20.2% (active); with ACHN renal, 25.3%. For the same molecule, the growth with CAKI-1 renal was 4.61% (active); in the experiment on CCRF-CEM leukemia, -26.5% (active); in the experiment with MOLT-4 leukemia it was -11.7% (active); with SR leukemia, -24.4% (active); with RPMI-8226 leukemia it was -10.2% (active); in the experiment on OVCAR-8 ovarian, 18.8%. The growth is -34.5% (active) in the experiment on OVCAR-5 ovarian; 10.8% in the experiment with OVCAR-4 ovarian; 38.2% with SK-OV-3 ovarian; 8.93% (active) in the experiment on IGROV1 ovarian; -29.1% (active) with OVCAR-3 ovarian; -2.88% (active) in the experiment on NCI/ADR-RES ovarian.

Consider `CC(=O)Nc1ccc2nc3ccc(NC(C)=O)cc3[n+](-c3ccccc3)c2c1`, for which the growth was 106% with SK-MEL-2 melanoma; 118% with EKVX NSCLC; 104% in the experiment on SN12C renal; 93.3% in the experiment with UO-31 renal; 140% in the experiment with TK-10 renal; 98.9% in the experiment on ACHN renal. Besides, the growth is 122% in the experiment with CAKI-1 renal; 158% with A498 renal; 38.9% with MOLT-4 leukemia; 83.7% in the experiment with SR leukemia; 62.1% in the experiment with RPMI-8226 leukemia; 93.5% with OVCAR-8 ovarian. Moreover, the growth was 113% in the experiment on OVCAR-5 ovarian; 86% in the experiment on OVCAR-4 ovarian; 92.8% in the experiment with IGROV1 ovarian; 49.2% in the experiment on OVCAR-3 ovarian; 263% in the experiment with HS 578T breast.

As to `COc1cc2c(cc1OCCCN1CCN(CCCOc3cc4c(cc3OC)C(=O)N3C[C@H](F)C[C@H]3C=N4)CC1)N=C[C@@H]1C[C@@H](F)CN1C2=O`, the growth in the experiment on SK-MEL-2 melanoma is -20.5% (active); in the experiment on EKVX NSCLC, -34.3% (active); in the experiment on SN12C renal, 25.7%; with UO-31 renal, 11.8%; in the experiment with TK-10 renal, -52.5% (active); with ACHN renal, 7.96% (active). Also, the growth in the experiment on CAKI-1 renal was 16.9%; in the experiment on CCRF-CEM leukemia, -28.1% (active); in the experiment with MOLT-4 leukemia it was -16.7% (active); in the experiment on SR leukemia it was -23.4% (active); in the experiment with RPMI-8226 leukemia it was -3.68% (active); with OVCAR-8 ovarian it was 24.4%. The growth was 9.91% (active) in the experiment on OVCAR-5 ovarian; 1.26% (active) in the experiment on OVCAR-4 ovarian; 36.1% with SK-OV-3 ovarian; 12.4% in the experiment on IGROV1 ovarian; 5.75% (active) with OVCAR-3 ovarian; 63.6% in the experiment on NCI/ADR-RES ovarian.
